The whole screen tested about 5,500 compounds, of which about 2,000 (36%) were called active. Inconclusive results (about 18%) are left out. No stated cut-off is given here; in the data, active means normalized growth mostly below about 0.91 (no sharp cut-off); inconclusive means no clear call, values can overlap the other calls; inactive means mostly above about 0.92. Some of the results follow.
Assay: chemical genetic growth profiling, strain panel (AID 1159580);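 further: tested at 20 µM; growth read once vehicle control cultures reached saturation at 30 °C; 1 = growth at the plate median or of vehicle wells; lower values mean less growth of the strain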
Conditions: S. cerevisiae deletion strains, growth OD

Measured: normalized growth

OCc1c[nH]c2ccccc12
active: locus YCL011C, strain gbp2, hits give low values 0.815 | locus YDR137W, strain rgp1, hits give low values 0.741 | locus YEL003W, strain gim4, hits give low values 0.8 | locus YJL164C, strain tpk1, hits give low values 0.895 | locus YJL166W, strain qcr8, hits give low values 0.779 | locus YLR221C, strain rsa3, hits give low values 0.862 | locus YLR262C, strain YPT6 (second series), hits give low values 0.663 | locus YLR320W, strain mms22, hits give low values 0.742 | locus YLR342W, strain FKS1, hits give low values 0.905 | locus YML120C, strain ndi1, hits give low values 0.902 | locus YMR205C, strain PFK2, hits give low values 0.849 | locus YNL071W, strain lat1, hits give low values 0.622 | locus YOR001W, strain rrp6, hits give low values 0.854 | locus YOR106W, strain vam3, hits give low values 0.702 | locus YPL051W, strain arl3, hits give low values 0.791 | locus YPL240C, strain hsp82, hits give low values 0.914
inactive: locus YAL021C, strain ccr4, hits give low values 0.949 | locus YAL026C, strain drs2, hits give low values 0.991 | locus YAL030W, strain snc1, hits give low values 0.979 | locus YBL061C, strain skt5, hits give low values 0.969 | locus YBR009C, strain hhf1, hits give low values 0.926 | locus YBR023C, strain chs3, hits give low values 0.955 | locus YBR171W, strain sec66, hits give low values 0.977 | locus YBR231C, strain swc5, hits give low values 0.953 | locus YBR279W, strain paf1, hits give low values 0.956 | locus YCL016C, strain dcc1, hits give low values 0.957 | locus YCL061C, strain MRC1, hits give low values 1.01 | locus YCL069W, strain vba3, hits give low values 0.976 | locus YCR088W, strain abp1, hits give low values 0.971 | locus YDL005C, strain med2, hits give low values 0.989 | locus YDL040C, strain nat1, hits give low values 0.981 | locus YDR001C, strain nth1, hits give low values 0.99 | locus YDR069C, strain doa4, hits give low values 0.974 | locus YDR159W, strain sac3, hits give low values 0.88 | locus YDR195W, strain ref2 1 | locus YDR297W, strain sur2, hits give low values 0.956 | locus YDR334W, strain swr1, hits give low values 1 | locus YDR335W, strain msn5, hits give low values 0.984 | locus YDR392W, strain spt3, hits give low values 0.856 | locus YEL037C, strain rad23, hits give low values 0.978 | locus YEL061C, strain CIN8 (second series), hits give low values 0.975 | locus YER015W, strain faa2, hits give low values 0.943 | locus YER016W, strain bim1, hits give low values 0.977 | locus YER111C, strain swi4, hits give low values 0.992 | locus YER155C, strain BEM2 (second series), hits give low values 0.966 | locus YFR010W, strain ubp6, hits give low values 0.984 | locus YGL167C, strain pmr1, hits give low values 0.978 | locus YGL173C, strain kem1, hits give low values 0.96 | locus YGL227W, strain vid30, hits give low values 0.983 | locus YGL240W, strain doc1, hits give low values 0.911 | locus YGL253W, strain hxk2, hits give low values 0.98 | locus YHR013C, strain ard1, hits give low values 0.955 | locus YHR027C, strain rpn1, hits give low values 0.96 | locus YHR030C, strain SLT2, hits give low values 1.02 | locus YHR079C, strain IRE1, hits give low values 1.05 | locus YHR142W, strain chs7, hits give low values 0.948 | locus YJL092W, strain hpr5, hits give low values 0.979 | locus YJL095W, strain BCK1 (second series), hits give low values 0.944 | locus YJL095W, strain BCK1, hits give low values 0.979 | locus YJL115W, strain asf1, hits give low values 0.981 | locus YJL129C, strain trk1, hits give low values 0.879 | locus YJL154C, strain vps35, hits give low values 0.987 | locus YJL187C, strain SWE1, hits give low values 0.958 | locus YJR066W, strain TOR1, hits give low values 0.961 | locus YKL160W, strain elf1, hits give low values 0.907 | locus YKR026C, strain gcn3, hits give low values 0.998 | locus YKR091W, strain srl3, hits give low values 0.99 | locus YLL001W, strain dnm1, hits give low values 1 | locus YLL026W, hits give low values 0.976 | locus YLL041C, strain sdh2, hits give low values 0.979 | locus YLR113W, strain HOG1, hits give low values 1 | locus YLR258W, strain gsy2, hits give low values 0.939 | locus YLR357W, strain rsc2, hits give low values 0.977 | locus YLR370C, strain arc18, hits give low values 0.982 | locus YLR384C, strain iki3, hits give low values 0.976 | locus YMR058W, strain fet3, hits give low values 0.991 | locus YMR125W, strain sto1, hits give low values 0.974 | locus YMR129W, hits give low values 1 | locus YMR231W, strain pep5, hits give low values 0.968 | locus YNL183C, strain NPR1, hits give low values 0.931 | locus YNL209W, strain ssb2, hits give low values 0.969 | locus YNL248C, strain rpa49, hits give low values 0.997 | locus YNL322C, strain KRE1 (second series), hits give low values 0.996 | locus YNR049C, strain mso1, hits give low values 0.99 | locus YOR070C, strain gyp1, hits give low values 0.93 | locus YOR080W, strain dia2, hits give low values 1 | locus YOR083W, strain WHI5, hits give low values 0.987 | locus YOR231W, strain MKK1, hits give low values 1.04 | locus YOR265W, strain rbl2, hits give low values 0.972 | locus YOR270C, strain vph1, hits give low values 0.974 | locus YOR290C, strain snf2, hits give low values 0.963 | locus YPL078C, strain atp4, hits give low values 0.983 | locus YPL106C, strain sse1, hits give low values 0.952 | locus YPL256C, strain CLN2, hits give low values 1.08

Reference: PubChem BioAssay AID1159580 (chemical genetic matrix, 2015)
